{
  "source": "ChEMBL document CHEMBL1157539",
  "about": "“Thousands of chemical starting points for antimalarial lead identification” (Nature, 2010)",
  "type_in_all_cases": "functional",
  "key": {"[1]": {"tested_on": "Plasmodium falciparum", "assay": "GSK_TCMDC: Inhibition of Plasmodium falciparum 3D7 in whole red blood cells, using parasite LDH activity as an index of growth. Test compounds present at 2uM"}, "[2]": {"tested_on": "Plasmodium falciparum", "assay": "GSK_TCMDC: Inhibition of Plasmodium falciparum Dd2 in whole red blood cells, using parasite LDH activity as an index of growth. Test compounds present at 2uM"}, "[3]": {"tested_on": "HepG2", "assay": "GSK_TCMDC: Percent inhibition of human HepG2 cell line. Test compounds present at 10uM."}},
  "data": [
    {"smiles": "Cl.Nc1nc(N)c2c(ccc3nn(S(=O)(=O)N4CCCC4)cc32)n1", "values": [
      {"measurement": "Inhibition", "setting": "[1]", "result": 95, "unit": "%"},
      {"measurement": "Inhibition", "setting": "[2]", "result": 0, "unit": "%"},
      {"measurement": "Inhibition", "setting": "[3]", "result": 69, "unit": "%"}
    ]},
    {"smiles": "Cc1nc2nc(N)nc(N)c2c(C)c1Cc1ccccc1Cl.Cl", "values": [
      {"measurement": "Inhibition", "setting": "[1]", "result": 93, "unit": "%"},
      {"measurement": "Inhibition", "setting": "[2]", "result": 0, "unit": "%"},
      {"measurement": "Inhibition", "setting": "[3]", "result": 63, "unit": "%"}
    ]},
    {"smiles": "CCCCCCC(C)c1cc(OCCN(CC)CC)c2c(c1)OC(C)(C)C=C2c1ccncc1.Cl", "note": "(stereo unspecified)", "values": [
      {"measurement": "Inhibition", "setting": "[1]", "result": 90, "unit": "%"},
      {"measurement": "Inhibition", "setting": "[2]", "result": 71, "unit": "%"},
      {"measurement": "Inhibition", "setting": "[3]", "result": 14, "unit": "%"}
    ]},
    {"smiles": "CC(C)(CNC(=O)[C@H]1CCCCN1)c1nc(-c2ccc(Cl)c(O)c2)c(-c2ccncc2)[nH]1.Cl", "values": [
      {"measurement": "Inhibition", "setting": "[1]", "result": 98, "unit": "%"},
      {"measurement": "Inhibition", "setting": "[2]", "result": 98, "unit": "%"},
      {"measurement": "Inhibition", "setting": "[3]", "result": 6, "unit": "%"}
    ]},
    {"smiles": "COc1ccc2c(NN=Cc3cccc(C)n3)ccnc2c1", "values": [
      {"measurement": "Inhibition", "setting": "[1]", "result": 96, "unit": "%"},
      {"measurement": "Inhibition", "setting": "[2]", "result": 51, "unit": "%"},
      {"measurement": "Inhibition", "setting": "[3]", "result": 0, "unit": "%"}
    ]},
    {"smiles": "Clc1ccccc1CCNCC1CCN(CC2CCCCC2)CC1.O=C(O)C(F)(F)F", "values": [
      {"measurement": "Inhibition", "setting": "[1]", "result": 97, "unit": "%"},
      {"measurement": "Inhibition", "setting": "[2]", "result": 38, "unit": "%"},
      {"measurement": "Inhibition", "setting": "[3]", "result": 45, "unit": "%"}
    ]},
    {"smiles": "CC(C)Sc1nc2c(c(=O)n1Cc1ccco1)C1(CCCC1)Cc1ccccc1-2", "values": [
      {"measurement": "Inhibition", "setting": "[1]", "result": 98, "unit": "%"},
      {"measurement": "Inhibition", "setting": "[2]", "result": 10, "unit": "%"},
      {"measurement": "Inhibition", "setting": "[3]", "result": 8, "unit": "%"}
    ]},
    {"smiles": "Clc1ccc2c(NN=Cc3ccco3)ccnc2c1", "values": [
      {"measurement": "Inhibition", "setting": "[1]", "result": 100, "unit": "%"},
      {"measurement": "Inhibition", "setting": "[2]", "result": 96, "unit": "%"},
      {"measurement": "Inhibition", "setting": "[3]", "result": 3, "unit": "%"}
    ]},
    {"smiles": "Cc1cc(N2CCCCC2)nc2ccc(NC(=O)c3cccc([N+](=O)[O-])c3)cc12", "values": [
      {"measurement": "Inhibition", "setting": "[1]", "result": 95, "unit": "%"},
      {"measurement": "Inhibition", "setting": "[2]", "result": 99, "unit": "%"},
      {"measurement": "Inhibition", "setting": "[3]", "result": 9, "unit": "%"}
    ]},
    {"smiles": "COc1ccc(-c2nc3c4ccccc4c4ccc(I)cc4c3[nH]2)cc1", "values": [
      {"measurement": "Inhibition", "setting": "[1]", "result": 96, "unit": "%"},
      {"measurement": "Inhibition", "setting": "[2]", "result": 16, "unit": "%"},
      {"measurement": "Inhibition", "setting": "[3]", "result": 4, "unit": "%"}
    ]},
    {"smiles": "O=C(/C=C/c1ccc(Cl)c(Cl)c1)NCCCCCCN1CCN(C(=O)Nc2ccc(Cl)c(Cl)c2)CC1", "values": [
      {"measurement": "Inhibition", "setting": "[1]", "result": 88, "unit": "%"},
      {"measurement": "Inhibition", "setting": "[2]", "result": 0, "unit": "%"},
      {"measurement": "Inhibition", "setting": "[3]", "result": 23, "unit": "%"}
    ]},
    {"smiles": "Cc1ccccc1C1CCN(C2CCC(NC(=O)c3cc4cc(C(C)C)ccc4[nH]3)CC2)CC1", "note": "(stereo unspecified)", "values": [
      {"measurement": "Inhibition", "setting": "[1]", "result": 99, "unit": "%"},
      {"measurement": "Inhibition", "setting": "[2]", "result": 100, "unit": "%"},
      {"measurement": "Inhibition", "setting": "[3]", "result": 100, "unit": "%"}
    ]}
  ]
}
